“And” between values parts separate entries of the source, which are not always exact repeats. Equal values may be shown once. The source made the active and inactive calls. Unless noted, the rule behind the calls is not given here.
Columns and labels:
[1] = test system: Wnt5a (protein binding on small-molecule microarray); assay: small molecules binding Wnt5a protein – biophysical, small-molecule microarray, 635/667 nm fluorescence, primary screen (AID 1142); settings: 635 nm fluorescence, higher = more signal;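 note: fluorescence read at 667 nm with signal to noise per printed feature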
[2] = ATP-based viability of Huh7 replicon cells – cell-based, CellTiter-Glo luminescence, basal, 48 h, cytotoxicity control for HCV replication inhibitor project, primary screen (AID 1143); settings: higher = more signal, called active from +8 up or from −8 down;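 note: Huh7 hepatoma cells carrying a hepatitis C replication reporter with no stimulus; test concentration not given here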
[3] = Pseudomonas biofilm growth suppression – PAO1 strain, BacTiter-Glo luminescence, LB-PBS, primary screen (AID 1144); settings: P. aeruginosa PAO1 biofilm, 12 h, higher = more signal
[4] = basal CRE-LacZ reporter activity in PC12 – cell-based, unstimulated, primary screen (AID 1145); settings: no forskolin, luminescence, 4.5 h, higher = more signal, called active from +8 up or from −8 down
[5] = forskolin-driven CRE-LacZ activity in PC12 – cell-based, CRE-LacZ reporter, forskolin-stimulated, primary screen (AID 1146); settings: luminescence, 4.5 h, higher = more signal, called active from +8 up or from −8 down;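 note: PC12 cells with 6xCRE LacZ reporter stimulated by forskolin 10 µM; beta-galactosidase reporter signal reflecting CREB driven transcription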
[6] = molecular target: Streptavidin (Streptomyces avidinii) (UniProt P22629); assay: compounds binding control protein streptavidin – biophysical, small-molecule microarray, 635/667 nm fluorescence, artefact control for SMM compound annotation, primary screen (AID 1147); settings: higher = more signal;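 note: signal reflects streptavidin binding to arrayed compounds as a control protein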
Streptavidin (Streptomyces avidinii), sequence (P22629 whole entry, looked up): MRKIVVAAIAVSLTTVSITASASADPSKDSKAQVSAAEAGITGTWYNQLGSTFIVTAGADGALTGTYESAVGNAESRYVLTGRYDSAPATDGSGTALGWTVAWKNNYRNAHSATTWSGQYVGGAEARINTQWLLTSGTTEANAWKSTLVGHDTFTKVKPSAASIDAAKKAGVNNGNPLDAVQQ

[7] = probe aInhba binding on compound microarray – biochemical, small-molecule microarray, 635/667 nm fluorescence, primary screen (AID 1148); settings: higher = more signal;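 note: score merges 667nm spot fluorescence with signal-to-noise for antibody binding to printed compounds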
Torsin-1A (Homo sapiens) [8] = molecular target: Torsin-1A (Homo sapiens) (UniProt O14656); assay: TOR1A wild-type binding on microarray – cell lysate, small-molecule microarray, lysate, 635/667 nm, primary screen (AID 1149); settings: COS7 hTOR1A-WT lysate, 635 nm fluorescence, higher = more signal
Torsin-1A (Homo sapiens), sequence (O14656 whole entry, looked up): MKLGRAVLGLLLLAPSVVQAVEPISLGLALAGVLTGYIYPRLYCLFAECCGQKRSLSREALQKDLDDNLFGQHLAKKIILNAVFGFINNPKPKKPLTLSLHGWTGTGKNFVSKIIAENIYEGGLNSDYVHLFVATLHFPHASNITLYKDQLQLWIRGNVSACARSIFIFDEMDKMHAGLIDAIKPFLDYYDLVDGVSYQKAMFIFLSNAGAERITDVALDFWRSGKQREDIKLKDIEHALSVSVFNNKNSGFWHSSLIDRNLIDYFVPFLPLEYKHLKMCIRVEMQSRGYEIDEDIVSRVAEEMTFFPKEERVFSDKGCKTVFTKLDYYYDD

Torsin-1A (Homo sapiens) [9] = molecular target: Torsin-1A (Homo sapiens) (UniProt O14656); assay: torsin A mutant lysate binding on microarrays – cell lysate, small-molecule microarray, COS7 lysate, 635/667 nm fluorescence, primary screen (AID 1150); settings: COS7 hTOR1A mutant lysate, 635 nm fluorescence, higher = more signal;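 note: score pools 667 nm emission and signal to noise measuring lysate protein binding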
[10] = test system: Sonic hedgehog protein (Shh); assay: Sonic hedgehog microarray binding compounds – biochemical, small-molecule microarray, 635/667 nm fluorescence, primary screen (AID 1151); settings: 635 nm fluorescence, higher = more signal;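 note: Shh protein binding to compounds spotted on small-molecule microarray slides; score combines spot fluorescence intensity with signal-to-noise across triplicate slides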
[11] = optical density shifts of acrAB sulA E. coli – strain DRC41, OD650, 48 h, E. coli filamentation inducer project, primary screen (AID 1152); settings: higher = more signal, called active from +8 up or from −8 down;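 note: E. coli MC1000 strain DRC41 lacking acrAB efflux pump and sulA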
[12] = probe aLefty1 binding on compound microarray – biochemical, small-molecule microarray, 635/667 nm fluorescence, primary screen (AID 1153); settings: higher = more signal;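 note: score merges spot fluorescence with signal-to-noise ratio from the scanned slide images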
[13] = plasmodial surface anion channel blockers, osmotic lysis – cell-based, P. falciparum Indochina, OD700, 1 h, primary screen (AID 1154); settings: P. falciparum Indochina infected RBC osmotic lysis, higher = more signal, called active from +8 up or from −8 down
[14] = plasmodial surface anion channel blockers, osmotic lysis – cell-based, P. falciparum Indochina, OD700, 2 h, primary screen (AID 1155);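 note: lysis reports solute entry through the parasite surface anion channel PSAC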; settings: P. falciparum Indochina infected erythrocytes, higher = more signal, called active from +8 up or from −8 down
[15] = changes in parasitized red cell lysis, either direction – P. falciparum Indochina, OD700, 3 h, PSAC antagonist project, primary screen (AID 1156); settings: P. falciparum-infected erythrocytes, osmotic lysis, higher = more signal, called active from +8 up or from −8 down
[16] = plasmodial surface anion channel blockers, osmotic lysis – cell-based, P. falciparum Indochina, OD700, 18 h, primary screen (AID 1157); settings: P. falciparum Indochina infected erythrocytes, osmotic lysis OD700, 18 h; higher = more signal, called active from +8 up or from −8 down
[17] = S6 kinase pathway phospho-S6 level changes – cell-based, A549, cytoblot, luminescence, serum-stimulated, primary screen (AID 1158); settings: 5 h, higher = more signal;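 note: serum-stimulated A549 lung adenocarcinoma cells; signal is phosphorylated S6 detected by cytoblot immunostaining with HRP secondary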
[18] = molecular target: NADPH oxidase 2 (Homo sapiens) (UniProt P04839); assay: compounds shifting NOX2 Amplex Red fluorescence – cell-based, HEK293-NOX2, PMA-stimulated, NOX inhibitor project, primary screen (AID 1159); settings: 45 min, higher = more signal, called active from +8 up or from −8 down; note: test concentration not given here
NADPH oxidase 2 (Homo sapiens), sequence (P04839 whole entry, looked up): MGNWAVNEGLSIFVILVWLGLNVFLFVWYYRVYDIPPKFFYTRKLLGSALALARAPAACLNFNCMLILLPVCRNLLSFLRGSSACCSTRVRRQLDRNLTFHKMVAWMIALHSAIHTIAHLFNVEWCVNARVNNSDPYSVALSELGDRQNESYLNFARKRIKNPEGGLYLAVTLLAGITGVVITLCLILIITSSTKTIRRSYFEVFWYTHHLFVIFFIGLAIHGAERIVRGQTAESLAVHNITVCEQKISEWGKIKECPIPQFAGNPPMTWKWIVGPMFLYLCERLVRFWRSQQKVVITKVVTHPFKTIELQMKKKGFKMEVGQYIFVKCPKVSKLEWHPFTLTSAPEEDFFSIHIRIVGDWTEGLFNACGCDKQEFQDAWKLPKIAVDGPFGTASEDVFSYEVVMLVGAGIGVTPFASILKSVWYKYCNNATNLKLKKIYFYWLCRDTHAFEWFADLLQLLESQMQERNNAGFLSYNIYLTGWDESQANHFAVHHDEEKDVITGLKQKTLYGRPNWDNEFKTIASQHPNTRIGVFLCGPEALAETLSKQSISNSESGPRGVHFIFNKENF

[19] = molecular target: NADPH oxidase 4 (Homo sapiens) (UniProt Q9NPH5); assay: compounds shifting NOX4 Amplex Red fluorescence – cell-based, HEK293-NOX4, tetracycline-induced, NOX inhibitor project, primary screen (AID 1160); settings: HEK293-NOX4, Amplex Red H2O2 fluorescence, 45 min; higher = more signal, called active from +8 up or from −8 down
NADPH oxidase 4 (Homo sapiens), sequence (Q9NPH5 whole entry, looked up): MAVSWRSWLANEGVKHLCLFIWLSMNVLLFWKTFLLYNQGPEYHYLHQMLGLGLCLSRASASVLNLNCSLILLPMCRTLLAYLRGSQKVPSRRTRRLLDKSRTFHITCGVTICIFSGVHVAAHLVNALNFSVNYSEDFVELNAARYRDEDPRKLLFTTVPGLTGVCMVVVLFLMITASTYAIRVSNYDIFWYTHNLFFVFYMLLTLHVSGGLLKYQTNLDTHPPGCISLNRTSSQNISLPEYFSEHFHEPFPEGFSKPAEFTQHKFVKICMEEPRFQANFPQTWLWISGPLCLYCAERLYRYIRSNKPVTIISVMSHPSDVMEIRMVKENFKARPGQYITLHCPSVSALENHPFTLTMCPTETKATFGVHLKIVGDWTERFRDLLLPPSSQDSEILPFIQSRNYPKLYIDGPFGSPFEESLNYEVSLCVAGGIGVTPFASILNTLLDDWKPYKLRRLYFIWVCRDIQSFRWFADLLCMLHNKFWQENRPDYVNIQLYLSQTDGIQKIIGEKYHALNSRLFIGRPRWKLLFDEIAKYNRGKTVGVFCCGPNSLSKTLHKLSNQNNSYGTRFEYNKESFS

[20] = molecular target: NADPH oxidase 5 (Homo sapiens) (UniProt Q96PH1); assay: compounds shifting NOX5 Amplex Red fluorescence – cell-based, HEK293-NOX5, NOX inhibitor project, primary screen (AID 1161); settings: HEK293-NOX5, ionomycin, 45 min, higher = more signal
NADPH oxidase 5 (Homo sapiens), sequence (Q96PH1 whole entry, looked up): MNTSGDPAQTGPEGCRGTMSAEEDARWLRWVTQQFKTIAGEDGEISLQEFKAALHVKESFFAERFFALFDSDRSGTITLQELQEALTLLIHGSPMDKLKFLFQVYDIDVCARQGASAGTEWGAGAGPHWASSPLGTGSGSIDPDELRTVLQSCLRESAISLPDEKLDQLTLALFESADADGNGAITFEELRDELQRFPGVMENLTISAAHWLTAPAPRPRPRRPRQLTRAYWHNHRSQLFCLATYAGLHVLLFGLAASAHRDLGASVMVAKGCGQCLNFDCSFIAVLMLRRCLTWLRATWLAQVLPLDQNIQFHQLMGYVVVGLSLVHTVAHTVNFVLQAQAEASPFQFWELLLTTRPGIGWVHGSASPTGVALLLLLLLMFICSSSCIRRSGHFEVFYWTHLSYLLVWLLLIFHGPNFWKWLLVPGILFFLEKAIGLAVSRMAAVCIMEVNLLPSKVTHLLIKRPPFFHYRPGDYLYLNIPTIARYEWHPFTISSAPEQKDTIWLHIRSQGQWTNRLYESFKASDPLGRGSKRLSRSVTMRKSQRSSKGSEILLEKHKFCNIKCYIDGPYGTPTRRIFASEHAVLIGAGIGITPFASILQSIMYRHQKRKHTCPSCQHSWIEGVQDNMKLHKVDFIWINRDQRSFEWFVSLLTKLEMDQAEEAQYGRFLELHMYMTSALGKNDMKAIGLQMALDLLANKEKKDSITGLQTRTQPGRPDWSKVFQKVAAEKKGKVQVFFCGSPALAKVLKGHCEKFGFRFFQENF

SMILES | composite z-score [1] | z-score [2] | z-score [3] | z-score [4] | z-score [5] | composite z-score [6] | composite z-score [7] | composite z-score (Torsin-1A (Homo sapiens) [8]) | composite z-score (Torsin-1A (Homo sapiens) [9]) | composite z-score [10] | z-score [11] | composite z-score [12] | z-score [13] | z-score [14] | z-score [15] | z-score [16] | z-score [17] | z-score [18] | z-score [19] | z-score [20]
C=CCN(C(=O)C(c1cccs1)N(C(=O)/C=C\C(=O)O)c1c(Cl)cccc1CO)c1ccc(OC)cc1 (stereo not given) | -0.57 and -0.644 | -0.266 (inactive) and 0.28 (inactive) | 0.894 (inactive) | -0.895 (inactive) and -0.346 (inactive) | -0.569 (inactive) and 0.595 (inactive) | -1.33 and -0.327 | -0.336 and -0.0209 | -2.86 and -0.746 | -1.96 and -2.42 | -1.64 and -0.676 | 1.42 (inactive) and -0.536 (inactive) | 0.188 and 0.207 | -0.363 (inactive) and 2.52 (inactive) | -1.53 (inactive) and 0.102 (inactive) | -0.806 (inactive) and -0.455 (inactive) | -1.39 (inactive) and 0.0841 (inactive) | 0.312 and 0.429 | -0.102 (inactive) and -0.012 (inactive) | -1.08 (inactive) and -1.05 (inactive) | 0.145 and 0.141
C=CCN(CCCCC)C(=O)C1N(CCCCCCO)C(=O)C2C(C(=O)O)C3C=CC21O3 (stereo not given) | -0.332 and -1.43 | 0.289 (inactive) and 0.729 (inactive) | 1.69 (inactive) and 2.31 (inactive) | 0.333 (inactive) and -0.497 (inactive) | -0.587 (inactive) and -0.0866 (inactive) | -1.69 and -1.59 | -0.173 and -0.233 | -2.55 and -3.31 | -1.53 and 0.765 | -0.661 and -1.21 | -0.559 (inactive) and -0.794 (inactive) | -0.191 and 0.29 | 0.0275 (inactive) and 0.375 (inactive) | -0.76 (inactive) and 0.22 (inactive) | -0.627 (inactive) and -0.419 (inactive) | -0.33 (inactive) and 0.404 (inactive) | -0.539 and -0.626 | 1.07 (inactive) and 0.619 (inactive) | -0.208 (inactive) and -0.169 (inactive) | 1.08 and 1.26
C=CCN(Cc1ccccc1)C(=O)C(c1cccs1)N(C(=O)/C=C\C(=O)O)c1ccc(CCO)cc1 (stereo not given) | -1.26 and -0.913 | 0.735 (inactive) and 0.129 (inactive) | -0.732 (inactive) and -1.02 (inactive) | -0.0778 (inactive) and -0.0656 (inactive) | 0.0736 (inactive) and -0.183 (inactive) | -1.73 and -2.16 | -0.135 and -0.346 | -2.97 and -2.57 | -2.1 and -2.38 | -1.14 and -0.843 | 0.906 (inactive) and 0.383 (inactive) | -0.0449 and -0.314 | 0.149 (inactive) and -0.674 (inactive) | -0.36 (inactive) and 0.526 (inactive) | 0.0823 (inactive) and -0.0781 (inactive) | 0.283 (inactive) and 0.306 (inactive) | 1.84 and 0.284 | -0.228 (inactive) and -0.269 (inactive) | -0.353 (inactive) and -0.512 (inactive) | -0.0714 and -0.0433
C=CCN(C(=O)C1N(c2ccc(CCO)cc2)C(=O)C2C(C(=O)O)C3C=CC21O3)c1ccc(OC)cc1 (stereo not given) | -0.416 and -0.717 | -0.0172 (inactive) and -1.2 (inactive) | -0.143 (inactive) and -1.34 (inactive) | 0.333 (inactive) and -1.97 (inactive) | -0.0772 (inactive) and -0.526 (inactive) | -0.683 and -1.98 | -0.0066 and -0.311 | -1.29 and -2.7 | -0.584 and -1.23 | -0.141 and -1.28 | -0.0883 (inactive) and 1.76 (inactive) | -0.147 and -0.216 | 2.34 (inactive) and 0.289 (inactive) | 0.752 (inactive) and -0.136 (inactive) | -0.0787 (inactive) and -0.0798 (inactive) | 0.258 (inactive) and 0.284 (inactive) | 0.0631 and 2.4 | 1.27 (inactive) and -0.00582 (inactive) | -1.05 (inactive) and -0.234 (inactive) | 2.64 and -0.701
O=C(NN=C1C[C@@H](O)[C@@H](O)[C@@H]2[C@@H]3C(=O)N(Cc4ccc5c(c4)OCO5)C(=O)[C@@H]3CC[C@H]12)OCc1ccccc1 | 0.627 | 0.0294 (inactive) | 1.54 (inactive) | -1.29 (inactive) | 0.383 (inactive) | -0.872 | -0.0245 | 2.05 | 0.392 | -0.858 | 1.2 (inactive) | 0.126 | 37 (active) | 14.8 (active) | 0.833 (inactive) | 1.24 (inactive) | -0.241 | -1.32 (inactive) | 0.0354 (inactive) | 0.664
C=CC[C@@H](O)c1ccc(O)c2ccccc12 | 0.173 and 0.435 | 0.794 (inactive) and -0.721 (inactive) | -0.498 (inactive) and -1.33 (inactive) | 3.25 (inactive) and 2.1 (inactive) | 2.5 (inactive) and 5.93 (inactive) | 0.49 and 0.679 | -0.0553 and -0.141 | 0.261 and 0.0205 | 0.426 and 0.369 | 1.96 and 1.82 | 1.07 (inactive) and -0.266 (inactive) | 0.113 and 0.176 | 0.964 (inactive) and 0.883 (inactive) | 0.263 (inactive) and 0.49 (inactive) | -0.379 (inactive) and -0.519 (inactive) | 0.131 (inactive) and 0.548 (inactive) | -0.241 and 0.206 | -5.68 (inactive) and -5.98 (inactive) | -1.28 (inactive) and -1.66 (inactive) | 1.61 and 0.954

Source: PubChem BioAssay
